# From PubChem BioAssay (NCI)
# This is part of a sample that, as a whole, favours compounds with a hit. Of some 83,000 tested, about 20% had one in any assay.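 Values shown are percent growth following 48 h exposure of cells in 96-well plates to a single concentration of compound; below 10 was considered active.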 A number with no mark means an inactive call. Active and inactive are the calls of the source.
# How the values were obtained:
# Assay in all cases: NCI-60 one-dose screen, 48 h (100 = growth as untreated, 0 = no growth, -100 = all killed)
# Conditions in all cases: 10 µM unless noted
# SR leukemia = test system: SR leukemia
# OVCAR-8 ovarian = test system: OVCAR-8 ovarian
# OVCAR-5 ovarian = test system: OVCAR-5 ovarian
# OVCAR-4 ovarian = test system: OVCAR-4 ovarian
# SK-OV-3 ovarian = test system: SK-OV-3 ovarian
# IGROV1 ovarian = test system: IGROV1 ovarian
# OVCAR-3 ovarian = test system: OVCAR-3 ovarian
# HS 578T breast = test system: HS 578T breast
# NCI/ADR-RES ovarian = test system: NCI/ADR-RES ovarian
# T-47D breast = test system: T-47D breast
# BT-549 breast = test system: BT-549 breast
# MDA-MB-435 melanoma = test system: MDA-MB-435 melanoma
# SW-620 colon = test system: SW-620 colon
# MCF7 breast = test system: MCF7 breast
# HCT-116 colon = test system: HCT-116 colon
# HCC-2998 colon = test system: HCC-2998 colon
# KM12 colon = test system: KM12 colon
Structure (SMILES),growth (SR leukemia),growth (OVCAR-8 ovarian),growth (OVCAR-5 ovarian) [%],growth (OVCAR-4 ovarian) [%],growth (SK-OV-3 ovarian),growth (IGROV1 ovarian),growth (OVCAR-3 ovarian),growth (HS 578T breast),growth (NCI/ADR-RES ovarian),growth (T-47D breast),growth (BT-549 breast),growth (MDA-MB-435 melanoma),growth (SW-620 colon),growth (MCF7 breast),growth (HCT-116 colon),growth (HCC-2998 colon),growth (KM12 colon)
COc1cc(Cl)cc(-c2nn(C(=O)NCCN3CCOCC3)cc2-c2ccncc2)c1,29.8%,72.9%,99.5,102,48.7%,61.5%,20.3%,97%,60.9%,57.4%,115%,2.37% (active),57.5%,28.1%,51.3%,88.6%,61.7%
Nc1ncnc2c1N=C(c1ccc3c(c1)OCO3)CC(c1ccc(Cl)cc1)N2 (configuration not stated),41.3%,89.8%,68.5,77.7,78.9%,13%,103%,70.2%,60%,55.8%,81.2%,78.7%,79.9%,56.6%,87.3%,,71.7%
Clc1cc(Cl)cc(-c2cnc3nonc3n2)c1,93.2%,94.2%,93.7,85.5,96.4%,94.9%,36%,102%,98.9%,59.8%,95.6%,103%,63.9%,69.5%,72.9%,97.5%,90%
COc1ccc(/C=C(\C#N)c2cc(OC)c(OC)c(OC)c2)cc1,12.1%,15.6%,38.6,35.4,-6.74% (active),17.9%,-25.1% (active),36%,2.63% (active),55.7%,27.3%,0.449% (active),29.7%,3.63% (active),1.54% (active),21.7%,6.76% (active)
O=C(NCCN1CCCC1)n1cc(-c2ccncc2)c(-c2cc(O)cc(Cl)c2)n1,49.6%,77.8%,113,118,86.1%,109%,116%,99.6%,101%,98%,111%,57.3%,115%,96.2%,75.3%,122%,108%
CCCCCCCCCCCCCCCC1=NC(C)(C)CN1C(C)C,-49.7% (active),-16.8% (active),56.2,24.3,-6.62% (active),-32.9% (active),-43.2% (active),-31.6% (active),-22% (active),-11.2% (active),71.3%,-59.3% (active),-69.1% (active),-27.6% (active),-73.5% (active),-89.9% (active),-73.2% (active)
c1csc(-c2cnc3nonc3n2)c1,39.3%,79.2%,107,89.5,92.7%,76.9%,84.2%,92.5%,95%,45.9%,87.3%,98.6%,99.7%,61.3%,66.6%,112%,91.5%
c1cc(C2CCCCC2)ccc1-c1cnc2nonc2n1,4.98% (active),8.93% (active),25.7,43.9,33.5%,34.8%,1.51% (active),58.1%,-3.11% (active),20.7%,9.82% (active),-28.4% (active),22%,7.11% (active),4.27% (active),8.72% (active),14.2%
CCN1C(=O)N(CC)C2C1N=C(SC)N2/N=C/C=C/c1ccccc1OC (configuration not stated),13.3%,10.9%,37.2,50.5,18.9%,22.2%,-18.9% (active),59.2%,-0.869% (active),54.2%,12.8%,2.95% (active),22.7%,12.9%,6.51% (active),10.5%,4.92% (active)
